From PubChem BioAssay (Tox21)
Results filed as inconclusive are left out. Unmarked numbers belong to inactive results. Activity calls are given as the source filed them. The call rests on the fitted dose curve; in most records, active means well fitted cell-killing curve with a large enough effect in the repeat runs; inconclusive means weak or mixed curves, or effect the other way; inactive means flat fitted curve, though single readings scatter.

assay: cAMP Responsive Elements (CRE) small molecule antagonists, cell-based qHTS assay: qHTS cell viability counter screen (AID 2060913); conditions: CRE-bla HEK293T viability, CellTiter-Glo luminescence, 5 h; series mostly up to 92.4 µM; viability change, negative = cytotoxic: at the top concentration; further: nearly all actives have a fitted effect of over 40% in size
In short: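 CRE-bla HEK293T cells were seeded in assay medium with 10% dialyzed FBS, incubated 18 hrs at 37 C, then exposed to compounds plus 0.25 uM final NKH477 for 3 hrs. Viability was read by CellTiter-Glo luminescence after 30 min, in the same wells.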
On the % scale 0 is the no-effect control and ±100 the full control effect; potency means the concentration at half of the fitted maximal effect.

Compound	viability change, negative = cytotoxic	Potency
CCCCOCCOC(=O)c1cccnc1	0.0686% [at 42.5 µM]	–
CC/C=C\CC/C=C/C(OCC)OCC	0.978%	–
C=C(C)C(=O)OCCOCC	-0.872%	–
CC(=O)S[C@@H]1CC2=CC(=O)CC[C@]2(C)[C@H]2CC[C@@]3(C)[C@@H](CC[C@@]34CCC(=O)O4)[C@H]12	-8.74%	–
CCCCNC(=S)NCCCC	1.39%	–
CC(C)OC(=O)CCCCC(=O)OC(C)C	10.4%	–
Nc1nc(=O)n([C@@H]2O[C@H](CO)[C@@H](O)[C@@H]2F)cc1I	5.84% [at 42.5 µM]	–
C#CCOC(=O)[C@@H](C)Oc1ccc(Oc2ncc(Cl)cc2F)cc1	3.96%	–
CC/C(=C(\c1ccc(O)cc1)c1ccc(OCCN(C)C)cc1)c1ccccc1	–	68.7 µM (active)
N[C@@H](CCC(=O)N[C@@H](CS)C(=O)NCC(=O)O)C(=O)O	4.12% [at 18.9 µM]	–
COC(=O)[C@H]1[C@H]2C[C@@H]3c4[nH]c5cc(OC)ccc5c4CCN3C[C@H]2C[C@@H](OC(=O)COc2ccc(OC)cc2)[C@@H]1OC	3.64% [at 42.5 µM]	–
O=C(NCN1CCOCC1)c1cnccn1	0.0803% [at 42.5 µM]	–
CCc1nn(C2CCCCC2)c2cc(C3(C#N)CCC(C(=O)O)CC3)ccc12 (stereo not given)	-6.83%	–
C=CC(=O)NC(C)(C)CS(=O)(=O)O	–	inactive
O=C(O)c1cccc(O)c1	-3.31%	–
Cc1ccc(C(C)C)cc2c(C)ccc1-2	3.65% [at 42.5 µM]	–
CC1=CCC(C(C)(C)O)CC1 (stereo not given)	–	inactive
CCCCCc1ccco1	6.58% [at 42.5 µM]	–
Nc1cc([N+](=O)[O-])ccc1C(=O)O	–	inactive
Fc1c(F)c(F)c(Br)c(F)c1F	2.67%	–

Compound	viability change, negative = cytotoxic	Potency
O=C(O)c1ccc2cc(O)ccc2c1	0.0439%	–
COc1cc2[nH]c(=O)[nH]c(=O)c2cc1OC	-0.947% [at 42.5 µM]	–
CC(C)(C)C1CCC(CC2=C(O)c3ccccc3C(=O)C2=O)CC1 (stereo not given)	6.86% [at 42.5 µM]	–
Cc1ccc2oc(CN(Cc3ccccc3)C(=O)Nc3c(F)cc(F)cc3F)c(-c3ccc(Cl)cc3)c2c1	-16.3%	–
O=C(C1CCCCC1)N1CC(=O)N2CCCc3ccccc3C2C1 (stereo not given)	-2.51% [at 42.5 µM]	–
CC(C(=O)O)c1ccc(-c2ccccc2)c(F)c1 (stereo not given)	-5.31%	–
CCCNC(C)(C)COC(=O)c1ccccc1	-3.43% [at 42.5 µM]	–
CS(=O)(=O)c1ccc([C@@H](O)[C@@H](CO)NC(=O)C(Cl)Cl)cc1	–	inactive
c1cc[c]([Bi]([c]2ccccc2)[c]2ccccc2)cc1	-12.1%	–
Nc1ccc2c(c1)CN1C(=O)c3ccccc3C1=N2	-16.9% [at 18.9 µM]	–
CCN(CC#N)c1cccc(C)c1	-0.294%	–
C=C(C)CCCC(C)CCO (stereo not given)	0.132%	–
Cc1cc(F)ccc1-c1cc(N2CC[C@@H](O)[C@H]2CO)ncc1N(C)C(=O)C(C)(C)c1cc(C(F)(F)F)cc(C(F)(F)F)c1	–	44.6 µM (active)
CC(C)(c1cc(Br)c(OCCO)c(Br)c1)c1cc(Br)c(OCCO)c(Br)c1	-15.3%	–
CN(C)CCCN1c2ccccc2Sc2ccc(Cl)cc21	-9.87% [at 42.5 µM]	–
C=C(C)c1ccccc1	1.87%	–
CC(C)Cc1nccs1	-9.74%	–
COC(=O)C(C)O (stereo not given)	7.29%	–
CC1(C)[C@H](C(=O)OCc2cccc(Oc3ccccc3)c2)[C@@H]1C=C(Cl)Cl	7.59%	–
CCCC(=O)O[C@]1(C(=O)CCl)[C@@H](C)C[C@H]2[C@@H]3CCC4=CC(=O)C=C[C@]4(C)[C@@]3(F)C(=O)C[C@@]21C	-15.4% [at 42.5 µM]	–
